The record followed here is PubChem BioAssay.

Results filed as inconclusive are left out. Calls of active or inactive are those of the source.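 The calls were made as follows, unless noted: active = GFP response, as percent of the DMSO control, above the screen-wide mean plus 3 SD, about 139; inconclusive = no response measured because the compound's own fluorescence interfered; inactive = the rest.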

The nature of assay [1]: yeast TOR pathway RPL19A-GFP modulators, primary screen, cell-based, S. cerevisiae, multiplex flow cytometry (AID 1862; in the data active = percent of DMSO control GFP below about 86%;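 also: lower values mimic rapamycin by blocking the RPL19A rise seen in DMSO cells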). The settings on record: S. cerevisiae RPL19A-GFP strain, flow cytometry fluorescence, 3 h; at 10 µM; stronger effect = lower value.
The nature of assay [2]: modulators of MEP2-GFP levels in yeast, primary screen, S. cerevisiae, multiplex flow cytometry (AID 1867).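 Also: median GFP channel fluorescence of barcode-gated MEP2-GFP cells measured by flow cytometry.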 The settings on record: S. cerevisiae MEP2-GFP strain, 3 h, at 10 µM, stronger effect = higher value, 100% means same as DMSO wells.
Assay [3] is described as follows: modulators of CIT2-GFP expression in yeast, primary screen, S. cerevisiae, GFP fusion, multiplex flow cytometry (AID 1870;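 active = percent response above a set limit, the screen-wide mean plus 3 SD, cut at about 130% in these data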;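 also: barcoded CIT2-GFP strain pooled with four other GFP strains with rapamycin as positive control; median GFP fluorescence per well over plate mean of DMSO wells so 100% = DMSO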). The settings on record: 3 h, at 10 µM, stronger effect = higher value.
Assay [4] in a line: modulators of LAP4-GFP expression in yeast, primary screen, S. cerevisiae, multiplex flow cytometry (AID 1873;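 active = GFP signal, as percent of the solvent control, above the screen mean plus 3 SD, about 149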). The settings on record: 3 h, at 10 µM, stronger effect = higher value.
A short description of assay [5]: modulators of AGP1-GFP expression in yeast TOR pathway, primary screen, cell-based, multiplex flow cytometry, S. cerevisiae (AID 1887;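 active = GFP signal above the screen-wide mean plus 3 SD, that is over about 124.5% of the solvent control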;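 also: AGP1-GFP fusion strain of S. cerevisiae within a five-strain barcoded multiplex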). The settings on record: 3 h, at 10 µM, stronger effect = higher value.
Assay [6] is described as follows: inhibitors of CD8+ T cell-vesicle binding, pilot screen, LFA-1/ICAM-1 modulator project, MLPCN validation set, flow cytometry (AID 2523;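 active = response below a set limit, under 55% cells CD8-positive and vesicle-bound, and CD8 cells' 90th-percentile brightness under 279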;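 as to vesicle binding response: mean PE anti-B7-1 fluorescence of CD8+ cells relative to row control; 100% = QL9-loaded vesicles with DMSO vehicle in the same plate row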). The settings on record: 2C mouse CD8+ T cells, at 7 µM, stronger effect = lower value; double positive events: measured here: CD8+/vesicle+ event percentage.
Assay [7] concerns the target Integrin beta-1 (Homo sapiens) + Integrin alpha-4 (Homo sapiens) (UniProt P13612+P05556). In words: inhibition of HUTS-21 binding to VLA-4, pilot screen, VLA-4 allosteric modulator project, U937 cells, HUTS-21 mAb, flow cytometry, validation set (AID 2674;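 active = inhibition above 50%, about 3 SD of the validation set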;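 also: antibody binding induced by the VLA-4 ligand LDV present at three times its Kd; 0% = LDV ligand with antibody and no compound and 100% = antibody without LDV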). The settings on record: HUTS-21 LIBS mAb binding, at 6.7 µM, stronger effect = higher value, binding induced by LDV ligand.

A short description of assay [8]: superoxide lowering in aged yeast cells, pilot screen, validation compound set (AID 2706;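 active = superoxide response below 65% of plate, a cut near 3 SD across the whole screen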;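 also: yeast exposed to compound for one week at 30 degrees C before staining; 100% = mean of all compound wells on the same plate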). The settings on record: S. cerevisiae aging, superoxide DHE fluorescence; at 10 µM, stronger effect = lower value.
Assay [9] concerns the target Beta-adrenergic receptor kinase 1 (Homo sapiens) (UniProt P25098). Description: GRK2 binders displacing RNA aptamer, biochemical, validation, human GRK2, bead flow cytometry (AID 488806;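 active = aptamer binding inhibition above 30%, about 3 SD of noise from non-fluorescent compounds; inactive = inhibition at or below 30%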). The settings on record: bead-bound GRK2, FAM-aptamer displacement, at 10 µM, stronger effect = higher value.
Assay [10] deals with Beta-2 adrenergic receptor (Homo sapiens) (UniProt P07550). Description: beta2AR agonists driving receptor internalization, pilot screen, cell-based, FAP fluorogen, flow cytometry, validation set (AID 504459;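 active = percent response above 42, roughly 3 SD of non-fluorescent test compounds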;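 also: agonist-driven loss of surface beta2AR via internalization measured by FAP dye flow cytometry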). The settings on record: Am2.2-beta2AR cells, FAP surface receptor flow cytometry; at 10 µM; stronger effect = higher value.
A short description of assay [11]: yeast V-ATPase proton transport modulators, S. cerevisiae, pHLuorin, HTS validation (AID 504600; in the data active = response above about 15%;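 also: plate controls were DMSO for no effect and reference compound for full effect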). The settings on record: S. cerevisiae pHLuorin cytosolic pH, at 10 µM, stronger effect = higher value.
In assay [12] the test system is anti-desmoglein-3 scFv antibody binding to human DSG3. Description: inhibitors of anti-DSG3 scFv binding to DSG3, pilot screen, biochemical, validation compound set, bead-based, flow cytometry (AID 588368;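 active = binding below the plate cutoff, the plate median minus 3 SD, with a reading above zero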;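 also: signal is the median channel fluorescence of bead-bound GFP antibody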). The settings on record: Protein G beads, DSG3-Fc, scFv-GFP binding, at 10 µM, stronger effect = lower value.
A short description of assay [13]: inhibitors of fungal efflux pumps CDR1, CDR2, MDR1, pilot screen, validation compound set, multiplex, phenotypic (AID 588506;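 active = efflux inhibition above 0.42, the validation set average plus 4 SD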;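 also: Nile Red retained in cells so higher fluorescence means more efflux inhibition; 0 = negative control wells and 1 = enniatin B 25 µM full block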). The settings on record: S. cerevisiae pump-expressing triplex, Nile Red efflux flow cytometry; at 10 µM; stronger effect = higher value; the pumps come from Candida albicans.
Assay [14] deals with ATP-binding cassette sub-family B member 6 (Homo sapiens) (UniProt Q9NP58). Description: ABCB6 transporter inhibitors, pilot screen, K562-ABCB6 cells, flow cytometry, validation set (AID 588550;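 active = inhibition above the screen-wide mean plus 3 SD, about 51%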;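 also: 0% = DMSO wells and 100% = benzethonium chloride 70 µM positive control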). The settings on record: K562-ABCB6 porphyrin accumulation, 1 h, at 10 µM, stronger effect = higher value.
Assay [15] can be described thus: promoters of myeloid differentiation in arrested cells, primary screen, cell-based, GFP/MAC1 double positive, flow cytometry, validation set (AID 588685;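 active = differentiation response of at least 50%, scaled between solvent and reference control, from cells with both markers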;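 also: compound exposure lasts four days before antibody staining and flow analysis; 0% = DMSO wells and 100% = 5 µM fulvestrant positive control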). The settings on record: ER-HoxA9 marrow cells, stronger effect = higher value, normalized: vehicle 0, fulvestrant 100.
The target in assay [16] is AP-2 complex subunit beta (Homo sapiens) (UniProt P63010). Description: inhibitors of arrestin peptide binding to AP2, pilot screen, biochemical, validation set, GST-AP2 beads, flow cytometry (AID 504541;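 active = inhibition above 54%, about 3 SD of non-fluorescent compounds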;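 also: AP2 carries R879A mutation and is captured from E. coli lysate; bead-bound FITC arrestin peptide fluorescence measuring arrestin peptide binding to AP2; 0% = DMSO wells and 100% = excess unlabeled arrestin peptide control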). The settings on record: FITC arrestin peptide, at 10 µM, stronger effect = higher value, AP2 beta2 appendage fragment, R879A mutant.
AP-2 complex subunit beta (Homo sapiens), sequence (P63010 whole entry, looked up, the tested form may be a part, one chain of several): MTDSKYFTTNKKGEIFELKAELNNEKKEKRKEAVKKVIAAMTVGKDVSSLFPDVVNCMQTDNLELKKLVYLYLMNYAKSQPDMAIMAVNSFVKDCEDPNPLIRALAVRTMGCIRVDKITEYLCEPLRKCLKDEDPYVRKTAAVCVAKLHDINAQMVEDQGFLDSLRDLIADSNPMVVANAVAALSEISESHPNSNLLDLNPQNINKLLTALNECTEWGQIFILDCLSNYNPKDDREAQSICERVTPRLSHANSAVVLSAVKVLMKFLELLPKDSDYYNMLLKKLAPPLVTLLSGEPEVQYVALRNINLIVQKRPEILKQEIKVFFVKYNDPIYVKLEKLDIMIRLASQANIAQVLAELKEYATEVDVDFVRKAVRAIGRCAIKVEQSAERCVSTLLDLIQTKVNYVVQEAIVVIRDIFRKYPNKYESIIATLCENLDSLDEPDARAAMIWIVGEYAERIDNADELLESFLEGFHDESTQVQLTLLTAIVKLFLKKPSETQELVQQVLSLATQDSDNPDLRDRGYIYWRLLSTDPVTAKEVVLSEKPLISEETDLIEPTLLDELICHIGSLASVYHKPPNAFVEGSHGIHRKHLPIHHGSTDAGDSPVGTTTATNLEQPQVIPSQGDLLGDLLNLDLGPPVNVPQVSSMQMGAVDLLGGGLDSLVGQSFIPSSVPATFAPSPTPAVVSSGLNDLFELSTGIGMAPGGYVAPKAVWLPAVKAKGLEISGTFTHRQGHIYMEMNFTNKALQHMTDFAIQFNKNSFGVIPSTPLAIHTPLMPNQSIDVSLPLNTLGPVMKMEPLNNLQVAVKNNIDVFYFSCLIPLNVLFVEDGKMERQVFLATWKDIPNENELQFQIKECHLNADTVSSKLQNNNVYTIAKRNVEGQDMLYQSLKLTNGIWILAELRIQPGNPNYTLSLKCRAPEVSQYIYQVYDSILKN

Integrin beta-1 (Homo sapiens) + Integrin alpha-4 (Homo sapiens), sequence (P05556 whole entry, looked up): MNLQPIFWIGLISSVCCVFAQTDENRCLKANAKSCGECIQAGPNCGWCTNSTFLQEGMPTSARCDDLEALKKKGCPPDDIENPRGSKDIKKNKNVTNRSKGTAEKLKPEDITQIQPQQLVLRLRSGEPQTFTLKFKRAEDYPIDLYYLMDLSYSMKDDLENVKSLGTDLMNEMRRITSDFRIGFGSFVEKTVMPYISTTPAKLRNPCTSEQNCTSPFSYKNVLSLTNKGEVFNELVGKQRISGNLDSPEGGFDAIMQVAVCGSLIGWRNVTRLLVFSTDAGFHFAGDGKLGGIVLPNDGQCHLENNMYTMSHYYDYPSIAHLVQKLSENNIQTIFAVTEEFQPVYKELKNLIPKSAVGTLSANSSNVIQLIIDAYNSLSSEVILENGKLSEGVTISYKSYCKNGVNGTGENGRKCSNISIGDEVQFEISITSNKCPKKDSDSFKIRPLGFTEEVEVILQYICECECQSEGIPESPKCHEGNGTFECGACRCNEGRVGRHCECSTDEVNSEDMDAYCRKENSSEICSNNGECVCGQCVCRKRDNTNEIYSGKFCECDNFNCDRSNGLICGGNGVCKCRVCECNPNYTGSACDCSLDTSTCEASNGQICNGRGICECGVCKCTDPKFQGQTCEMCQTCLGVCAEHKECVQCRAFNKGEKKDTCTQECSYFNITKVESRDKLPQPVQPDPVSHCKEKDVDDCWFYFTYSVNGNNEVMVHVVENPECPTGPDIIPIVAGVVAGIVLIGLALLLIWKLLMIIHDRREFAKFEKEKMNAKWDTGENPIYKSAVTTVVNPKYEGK
Integrin beta-1 (Homo sapiens) + Integrin alpha-4 (Homo sapiens), sequence (P13612 whole entry, looked up): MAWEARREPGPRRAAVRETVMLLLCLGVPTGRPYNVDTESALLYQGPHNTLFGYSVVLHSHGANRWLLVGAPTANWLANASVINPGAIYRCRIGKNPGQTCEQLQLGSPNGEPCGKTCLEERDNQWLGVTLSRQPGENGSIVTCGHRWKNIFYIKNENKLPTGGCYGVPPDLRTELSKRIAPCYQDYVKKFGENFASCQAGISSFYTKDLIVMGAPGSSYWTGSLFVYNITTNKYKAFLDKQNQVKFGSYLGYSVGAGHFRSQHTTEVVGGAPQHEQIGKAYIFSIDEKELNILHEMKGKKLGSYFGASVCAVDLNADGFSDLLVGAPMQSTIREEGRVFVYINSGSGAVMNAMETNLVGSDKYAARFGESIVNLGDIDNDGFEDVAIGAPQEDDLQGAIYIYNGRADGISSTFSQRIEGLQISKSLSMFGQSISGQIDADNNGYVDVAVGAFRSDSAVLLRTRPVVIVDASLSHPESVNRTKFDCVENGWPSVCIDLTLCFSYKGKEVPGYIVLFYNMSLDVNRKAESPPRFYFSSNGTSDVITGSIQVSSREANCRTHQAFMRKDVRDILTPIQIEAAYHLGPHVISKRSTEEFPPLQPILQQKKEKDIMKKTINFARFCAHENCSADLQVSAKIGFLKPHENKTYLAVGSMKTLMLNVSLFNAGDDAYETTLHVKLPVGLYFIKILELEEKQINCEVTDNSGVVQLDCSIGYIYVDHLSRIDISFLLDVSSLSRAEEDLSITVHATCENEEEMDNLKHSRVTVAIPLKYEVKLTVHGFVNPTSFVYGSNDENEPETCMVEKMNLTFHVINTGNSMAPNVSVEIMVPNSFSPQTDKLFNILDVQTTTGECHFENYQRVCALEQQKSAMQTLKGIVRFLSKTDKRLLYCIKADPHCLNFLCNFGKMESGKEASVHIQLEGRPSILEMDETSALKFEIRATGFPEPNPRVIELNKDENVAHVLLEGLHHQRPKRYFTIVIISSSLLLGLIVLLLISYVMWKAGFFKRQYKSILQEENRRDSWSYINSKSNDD
ATP-binding cassette sub-family B member 6 (Homo sapiens), sequence (Q9NP58 whole entry, looked up): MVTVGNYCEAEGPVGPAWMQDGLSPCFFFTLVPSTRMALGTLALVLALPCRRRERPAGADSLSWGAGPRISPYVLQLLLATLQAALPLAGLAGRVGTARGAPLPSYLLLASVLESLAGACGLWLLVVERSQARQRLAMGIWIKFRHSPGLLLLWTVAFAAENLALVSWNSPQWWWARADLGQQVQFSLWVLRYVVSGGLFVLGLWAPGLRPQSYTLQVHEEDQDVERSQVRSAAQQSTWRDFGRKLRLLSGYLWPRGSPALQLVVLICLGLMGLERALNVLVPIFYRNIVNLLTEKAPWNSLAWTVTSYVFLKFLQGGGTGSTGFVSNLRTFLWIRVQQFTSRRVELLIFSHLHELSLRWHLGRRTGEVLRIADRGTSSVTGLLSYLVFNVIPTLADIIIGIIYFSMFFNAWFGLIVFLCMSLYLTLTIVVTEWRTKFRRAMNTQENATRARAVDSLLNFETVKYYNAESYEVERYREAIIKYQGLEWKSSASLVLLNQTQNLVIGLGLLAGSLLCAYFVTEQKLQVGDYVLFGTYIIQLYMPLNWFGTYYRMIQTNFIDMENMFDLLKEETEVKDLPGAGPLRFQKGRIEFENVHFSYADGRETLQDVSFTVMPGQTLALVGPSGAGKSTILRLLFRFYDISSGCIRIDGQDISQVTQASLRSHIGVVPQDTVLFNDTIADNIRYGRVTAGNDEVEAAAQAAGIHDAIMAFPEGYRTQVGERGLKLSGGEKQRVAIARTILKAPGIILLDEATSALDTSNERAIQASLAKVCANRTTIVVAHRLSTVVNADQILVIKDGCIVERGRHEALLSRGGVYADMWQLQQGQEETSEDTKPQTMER
Beta-adrenergic receptor kinase 1 (Homo sapiens), sequence (P25098 whole entry, looked up): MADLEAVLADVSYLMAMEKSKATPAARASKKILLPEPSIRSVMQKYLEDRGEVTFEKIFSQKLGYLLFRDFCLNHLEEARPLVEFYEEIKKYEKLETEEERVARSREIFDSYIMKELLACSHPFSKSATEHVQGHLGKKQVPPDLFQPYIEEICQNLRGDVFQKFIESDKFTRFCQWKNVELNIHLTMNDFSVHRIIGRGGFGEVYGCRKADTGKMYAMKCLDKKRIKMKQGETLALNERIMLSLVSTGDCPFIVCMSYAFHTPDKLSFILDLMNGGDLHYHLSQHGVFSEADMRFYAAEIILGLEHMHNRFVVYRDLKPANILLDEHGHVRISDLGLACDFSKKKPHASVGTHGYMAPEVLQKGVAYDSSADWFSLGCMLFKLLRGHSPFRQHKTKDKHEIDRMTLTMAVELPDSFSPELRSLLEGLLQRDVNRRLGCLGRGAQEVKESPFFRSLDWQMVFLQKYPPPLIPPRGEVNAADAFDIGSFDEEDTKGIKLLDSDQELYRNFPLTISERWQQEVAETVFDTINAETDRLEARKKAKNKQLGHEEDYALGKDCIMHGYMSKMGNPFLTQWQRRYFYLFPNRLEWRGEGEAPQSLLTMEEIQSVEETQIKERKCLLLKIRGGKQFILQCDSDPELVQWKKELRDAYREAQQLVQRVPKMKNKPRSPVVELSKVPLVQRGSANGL
Beta-2 adrenergic receptor (Homo sapiens), sequence (P07550 whole entry, looked up): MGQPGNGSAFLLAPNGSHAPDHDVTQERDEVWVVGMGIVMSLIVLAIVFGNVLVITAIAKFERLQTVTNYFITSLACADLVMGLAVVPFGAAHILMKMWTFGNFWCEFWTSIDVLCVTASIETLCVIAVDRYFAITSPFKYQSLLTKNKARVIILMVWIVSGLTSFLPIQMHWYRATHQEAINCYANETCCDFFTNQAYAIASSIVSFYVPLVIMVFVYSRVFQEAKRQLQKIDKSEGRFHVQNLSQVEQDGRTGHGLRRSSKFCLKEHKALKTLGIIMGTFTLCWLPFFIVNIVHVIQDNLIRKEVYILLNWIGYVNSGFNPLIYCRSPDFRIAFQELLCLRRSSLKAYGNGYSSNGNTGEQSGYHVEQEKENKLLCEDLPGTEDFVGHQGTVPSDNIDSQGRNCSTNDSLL

As to `CC(C)CN1CC(C(=O)O)CC1=O` (stereo not given), the percent of DMSO control GFP in assay [1] is 96.1% (inactive). The values for the GFP response vs DMSO in [2] and in assay [4] were 101% (inactive) and 104% (inactive), respectively. The percent response of DMSO control in [3] is 96% (inactive). In assay [5], the GFP response, % of DMSO is 102% (inactive). In assay [6], this compound gave a double positive events of 56%. Further, the vesicle binding response in assay [6] is 66.5% (inactive). Further, the figures for the inhibition in assay [7] and in assay [14] were 1.12% (inactive) and 4% (inactive), respectively. Moreover, the superoxide response (% of plate) in [8] is 102% (inactive). In addition, in assay [9], the aptamer binding inhibition is 0% (inactive). Moreover, the values for the response in [10] and in assay [11] were -5.23% (inactive) and -1.05% (inactive), respectively. Besides, the binding (% of control) in assay [12] was 104% (inactive). Also, in assay [13], the efflux inhibition (fraction of control) is -0.57 (inactive). Also, the differentiation response in assay [15] was 5.73% (inactive).

As for `Nc1nc2c(ncn2COC(CO)CO)c(=O)[nH]1`, in [1], the percent of DMSO control GFP is 97.3% (inactive). For the same compound, the GFP response vs DMSO in [2] is 106% (inactive); in assay [4] it was 125% (inactive). For the same compound, the percent response of DMSO control in assay [3] is 96.4% (inactive). In [5], the GFP response, % of DMSO is 119% (inactive). Moreover, the double positive events in [6] was determined as 60.3%. Besides, the vesicle binding response in assay [6] is 212% (inactive). Moreover, the inhibition in assay [7] was -11.3% (inactive); in assay [16] it was -16.5% (inactive); in assay [14], 5% (inactive). Also, the superoxide response (% of plate) in assay [8] was 106% (inactive). In addition, the aptamer binding inhibition in assay [9] was -6% (inactive). Further, the response is -20.9% (inactive) in assay [10] and -2.35% (inactive) in assay [11]. Further, the binding (% of control) in [12] was 98% (inactive). In assay [15], the differentiation response was -10.9% (inactive).

Regarding `O=c1ccn([C@@H]2O[C@H](CO)[C@@H](O)[C@H]2O)c(=O)[nH]1`, the percent of DMSO control GFP in assay [1] is 102% (inactive). For the same compound, the figures for the GFP response vs DMSO in [2] and in [4] were 102% (inactive) and 98.3% (inactive), respectively. Moreover, in assay [3], the percent response of DMSO control was 93.8% (inactive). Besides, the GFP response, % of DMSO in assay [5] is 109% (inactive). In assay [6], this compound showed a double positive events of 63.9%. The vesicle binding response in assay [6] is 124% (inactive). The figures for the inhibition in assay [7], in assay [16] and in [14] were 11.7% (inactive), 10.2% (inactive) and 1% (inactive), respectively. The superoxide response (% of plate) in assay [8] was 99.8% (inactive). For the same compound, the aptamer binding inhibition in assay [9] was 3% (inactive). Further, the response in assay [10] was -22.4% (inactive); in assay [11], 1.83% (inactive). In addition, the binding (% of control) in assay [12] was 102% (inactive). For the same compound, in assay [15], the differentiation response is 24.6% (inactive).

As to `CC(C)NCC(O)COc1ccc(CC(N)=O)cc1` (stereo not given), in assay [1], the percent of DMSO control GFP was 99.2% (inactive). The GFP response vs DMSO is 100% (inactive) in assay [2] and 97.3% (inactive) in assay [4]. Moreover, in assay [3], the percent response of DMSO control was 105% (inactive). Further, in assay [5], the GFP response, % of DMSO is 99.1% (inactive). In addition, in assay [6], the double positive events was 61.8%. Besides, the vesicle binding response in [6] is 127% (inactive). For the same compound, the inhibition was -2.53% (inactive) in assay [7], -8.74% (inactive) in assay [16] and 6% (inactive) in assay [14]. Further, the superoxide response (% of plate) in [8] was 82.7% (inactive). Also, in [9], the aptamer binding inhibition is 2% (inactive). For the same compound, in [11], the response is 0.46% (inactive). In addition, the binding (% of control) in assay [12] is 101% (inactive). Moreover, the efflux inhibition (fraction of control) in assay [13] is -0.39 (inactive). The differentiation response in assay [15] was -2.69% (inactive).

For the compound `O=C(NCCCCCc1nc2ccccc2[nH]1)c1ccccc1Cl`, the percent of DMSO control GFP in assay [1] was 101% (inactive). Moreover, the GFP response vs DMSO is 107% (inactive) in [2] and 95.9% (inactive) in assay [4]. In addition, the percent response of DMSO control in assay [3] is 98.6% (inactive). Also, the GFP response, % of DMSO in [5] is 103% (inactive). Further, in [6], the double positive events was determined as 62.5%. In addition, the vesicle binding response in [6] was 124% (inactive). Besides, the inhibition in assay [7] is -7.79% (inactive); in assay [14], 6% (inactive). The superoxide response (% of plate) in assay [8] is 102% (inactive). Moreover, in assay [9], the aptamer binding inhibition was 3% (inactive). Moreover, the response in [10] is 25.8% (inactive); in assay [11], -2.36% (inactive). Further, the binding (% of control) in assay [12] was 109% (inactive). For the same compound, in assay [13], the efflux inhibition (fraction of control) was 0.69 (active). The differentiation response in assay [15] is 10.1% (inactive).
